These results are taken from paper PMC12864922, “TDP-43 directly inhibits mRNA accumulation in neurites through modulation of mRNA stability”.

To fix the notation:
B1: ENSMUSG00000061578.815|Ksr2 (ssRNA)
RNA: GGGAGUUCUACAGUCCGACGAUCGCUUCGAUAUCCGCAUGCUAUGGGACUCUUUUUAUGAGGAACCAGUCCUGUUGAAUCGGGGUGCUCUGUAUUAGUUAUUUUUGUAACUUGUGAUUGUAACCAAAUGCCCGAUAGAAACAGCAUUCUGGCUCACAGUUUCAAAGGGCUCAGUCCAUAGCUGCCUGACUCUGUGUUUCUAGGCCUUUCUUGAGGCAAGUGUUCAUCAUGAUAGUGUGAGGGUGAGGAGGAGUUUCUUCAUGGCAAACAGGAAGCAAAGAGCAAUACAGGAAAAGGUCAGGGGCUCUUGCGGUCGCACUAGUGUGGAAUUCUCGGGUGUCAAGG
B2: ENSMUSG00000061578.1222|Ksr2|31:35;225:229 (ssRNA)
RNA: GGGAGUUCUACAGUCCGACGAUCGCUUCGAUAUCCGCAUGCUAGAAUGAGCCGCUGGGAUAUUGACAUGGAGAACACAUGAUGGAAAAAGCCUCCACACCCAACAUAACUCUCCAGAGAGAUAUUGAAAGUGAUGGGCAGAGAGUCUGACAAUGACCCAGGGGUCAUUGUGAGUCCUAGGCUGAAUCUGUAAUGGGGUCCAAAGUGCAGGAGAGACUGCAUUCACCUUGUUGGUGGGGUGGGGCUUCUUUCAUUACUUUAAGUAUCUCAUACGGCUUGAGGCAUGGGAAACAGCACCUUGUCUCUCUUGCGGUCGCACUAGUGUGGAAUUCUCGGGUGUCAAGG
B3: ENSMUSG00000022095.104|Fam160b2 (ssRNA)
RNA: GGGAGUUCUACAGUCCGACGAUCGCUUCGAUAUCCGCAUGCUAGCUGUUGCAAAAUUCCCAACUGCCUCCUGGCAGAGGCCCAAAGUAUGCUCUGCGCCCAGGCGGGGGCAGCUGCUAACAAGAGCCCUGGCGCAGCUGCAGCCAGGGCAGGCGAGAGCCUUGGAGCUGGGUGCCAGGCUCCAGCUCCAGCUCCAGCUGGUUCCUCUCUGGCGCCUUCUGAACCCGUCUCAGCAAGUCCGAAACACCUGGGCAGAGAGGUCAUUGACCAGGGAUGGGGGCCCUUGCCCUCUGAAUCCUGCCCACUCUUGCGGUCGCACUAGUGUGGAAUUCUCGGGUGUCAAGG
B4: ENSMUSG00000061578.919|Ksr2|82:86 (ssRNA)
RNA: GGGAGUUCUACAGUCCGACGAUCGCUUCGAUAUCCGCAUGCUACAAUUCUACCCAUGACAGACAUGUCCCAUCCAUGAGCCCAGAUAGUCAAAGACUUCAGCACAAGGGUGUUUAGAGUAGGCACACACGAAGUAUCAAUAAGGUUAUUGAGAUGAGGAUUUAGAAAGAUCCAUGUAUAAAAGGUCUAGAAGGAUGAAGAUCUAAAACAAGAAGACUGCAUGUUAACGCUCCUGCCACUGUUGCCCCUUCCUUUACCCUUGGCAGACAUUGCUAAUCAAUCUCAGCACAGUUUCCAACCACAGCUCUUGCGGUCGCACUAGUGUGGAAUUCUCGGGUGUCAAGG
B5: ENSMUSG00000061578.806|Ksr2 (ssRNA)
RNA: GGGAGUUCUACAGUCCGACGAUCGCUUCGAUAUCCGCAUGCUACCUCUCUCCAAUCUUUACCUUUGCCUCUACUAGAUGAUCUUGCAUCUGUCUUUGUGGGACUCUUUUUAUGAGGAACCAGUCCUGUUGAAUCGGGGUGCUCUGUAUUAGUUAUUUUUGUAACUUGUGAUUGUAACCAAAUGCCCGAUAGAAACAGCAUUCUGGCUCACAGUUUCAAAGGGCUCAGUCCAUAGCUGCCUGACUCUGUGUUUCUAGGCCUUUCUUGAGGCAAGUGUUCAUCAUGAUAGUGUGAGGGUGAGGAGCUCUUGCGGUCGCACUAGUGUGGAAUUCUCGGGUGUCAAGG
B6: ENSMUSG00000043670.134|Diras1 (ssRNA)
RNA: GGGAGUUCUACAGUCCGACGAUCGCUUCGAUAUCCGCAUGCUACCUGGCCACCCCGAGUACCACCUCUGGAAUAGCAGACGCCCACAGCACAAGCCCAGGACUGUCCCUUCAGGGGAGGCACACUGGAACCCUGAACUUGGAGUGUGGAGUGGCUGCCUGGACACUGCCCACCUGGACACCAGCCUUCUGCUGAGAUAGAGACCUUGGCACAGUGGCACCUCGACAGCCACCCCGACUGGGGGUUUGGGGUGCUGAGGGUGGGGUGCCCAGCUGAGAGUCUAUCAGCAAAGUCCCUGUGUGCGCUCUUGCGGUCGCACUAGUGUGGAAUUCUCGGGUGUCAAGG
B7: ENSMUSG00000058297.456|Spock2|123:127 (ssRNA)
RNA: GGGAGUUCUACAGUCCGACGAUCGCUUCGAUAUCCGCAUGCUAUCACACAGGUCAGAUUAUUGUCGGUCCUGCGGGCCUCAUCCUUGAAUAAGCUGCCUGCCCAGUUCCUCCAUCCGUGUUCCUGCCUGCUCCCGUUCCCUUGUUGCGGGCAGGAGAGGUAGGGCACACAUGGAAAGAGUUCAACCAAAUUACGGCAGCACCACAUCUUGCCGAGCCCUGGAGCUGCCCUACUAAGAGCCUCCUUAGCCCUGGGUGCUGGGAAGGAUGGUGUACGUUGGGGAAGUUUGAGGUUGGAGAGAGUACUCUUGCGGUCGCACUAGUGUGGAAUUCUCGGGUGUCAAGG
B8: ENSMUSG00000043670.205|Diras1 (ssRNA)
RNA: GGGAGUUCUACAGUCCGACGAUCGCUUCGAUAUCCGCAUGCUACACCCAGAUGAGGGUGACUUAGAAUUCUGUGUUUAUGUGCCUGUGUGUGUGGAUGGGUGUGUGUCUGUCUUGGGAUGGGGUGUUCUUGCACCACUUUGUGUUCUUAGUGAGACCACAGUGUAAGUGGCCGUGUGUGUGUGUGGGGGGGGGCACCUAGACAUUGUGGUGUGUCUGUAUGGCUCUGUGUUUUCAGGGGUGGGUGACACAGGCCUGUCUGAUGAGCACCAGGUCUGUUCCAGGCUGUGGCAAGCUGGCUCCUGCUCUUGCGGUCGCACUAGUGUGGAAUUCUCGGGUGUCAAGG
B9: ENSMUSG00000043670.208|Diras1 (ssRNA)
RNA: GGGAGUUCUACAGUCCGACGAUCGCUUCGAUAUCCGCAUGCUAUUAGAAUUCUGUGUUUAUGUGCCUGUGUGUGUGGAUGGGUGUGUGUCUGUCUUGGGAUGGGGUGUUCUUGCACCACUUUGUGUUCUUAGUGAGACCACAGUGUAAGUGGCCGUGUGUGUGUGUGGGGGGGGGCACCUAGACAUUGUGGUGUGUCUGUAUGGCUCUGUGUUUUCAGGGGUGGGUGACACAGGCCUGUCUGAUGAGCACCAGGUCUGUUCCAGGCUGUGGCAAGCUGGCUCCUGGCUCAGAAGUGACAAAGCCUCUUGCGGUCGCACUAGUGUGGAAUUCUCGGGUGUCAAGG

The full ranking holds about 9,900 sequences; the median of “r (bound/input frequency ratio)” is about 0.7, and the highest 2% start at about 6.5. The entries come from a sample that favours the highest values as a whole.

Chain of TDP-43 (Q13148 whole entry): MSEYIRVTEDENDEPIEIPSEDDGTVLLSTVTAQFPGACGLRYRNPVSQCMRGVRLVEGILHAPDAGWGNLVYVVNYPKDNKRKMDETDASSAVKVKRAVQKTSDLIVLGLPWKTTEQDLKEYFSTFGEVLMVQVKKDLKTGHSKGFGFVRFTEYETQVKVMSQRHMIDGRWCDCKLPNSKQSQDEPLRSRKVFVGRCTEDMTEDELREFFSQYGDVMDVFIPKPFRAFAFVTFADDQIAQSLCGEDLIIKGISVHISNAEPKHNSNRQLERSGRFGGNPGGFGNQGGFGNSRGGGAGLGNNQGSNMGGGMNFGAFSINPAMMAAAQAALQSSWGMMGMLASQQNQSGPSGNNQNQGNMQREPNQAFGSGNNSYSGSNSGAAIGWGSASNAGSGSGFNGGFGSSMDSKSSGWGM

The test concerns the target TDP-43 (Homo sapiens, UniProt Q13148 1-414). In words: RNA Bind-n-Seq with designed 260-mer pool; 25 mM Tris-HCl, 150 mM KCl, 3 mM MgCl2, BSA (printed 500 mg/mL), 20 units/mL SUPERase IN; pH not stated; 500 nM RNA pool, 1 h, 4 C; TDP-43 5, 50, 500 nM; high values mean tight binding. The settings on record: protein: recombinant; tags: SBP (GST cleaved off with PreScission; pGEX-GST-SBP). The method in brief: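 For each oligo, R gives binding as its mapped-read-normalized abundance after pulldown divided by its abundance in input. Bead-captured SBP-tagged TDP-43 (5, 50 or 500 nM) was incubated with 500 nM of an in vitro-transcribed 260-nt 3′ UTR oligo pool for 1 h at 4 °C in 25 mM Tris-HCl, 150 mM KCl, 3 mM MgCl2, BSA and SUPERase IN on streptavidin beads. Washed, biotin-eluted RNA was reverse transcribed, PCR-amplified and sequenced.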
For the molecule B1, the binding signal is 2.37 R (bound/input frequency ratio).

In the case of B2, the binding signal was 0.49 R (bound/input frequency ratio).

B3: the binding signal was 0.438 R (bound/input frequency ratio).

Take B4: the binding signal was 0.397 R (bound/input frequency ratio).

For B5, the binding signal is 0.325 R (bound/input frequency ratio).

As for B6, the binding signal was 0.868 R (bound/input frequency ratio).

With B7, the binding signal was 0.829 R (bound/input frequency ratio).

With B8, the binding signal is 7.36 R (bound/input frequency ratio).

In the case of B9, the binding signal is 7.79 R (bound/input frequency ratio).
